Source: publication PMC5540273 (PLoS ONE, 2017)

Legend:
Conditions in all cases: concentration: 1 μM, replicates: in singlicate; n = 1
[1] = system: MKK7
[2] = system: MKNK1
[3] = system: MKNK2
[4] = system: T1, MLCK
T1 construct: gene MYLK3

[5] = system: T2, MLK1
T2 construct: gene MAP3K9

[6] = system: MLK2
[7] = system: MLK3
[8] = system: MRCKA
[9] = system: T3, MRCKB
T3 construct: gene CDC42BPB

[10] = system: MST1R
[11] = system: T4, MST1
T4 construct: gene STK4

[12] = system: T5, MST2
T5 construct: gene STK3

[13] = system: T6, MST3
T6 construct: gene STK24

[14] = system: MST4
[15] = system: MTOR
[16] = system: MUSK
[17] = system: MYLK2
[18] = system: MYLK4
[19] = system: MYLK
[20] = system: MYO3A
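Further: KINOMEscan kinase panel screen.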

Row | SMILES | %Inh [1] [%] | %Inh [2] [%] | %Inh [3] [%] | %Inh [4] [%] | %Inh [5] [%] | %Inh [6] [%] | %Inh [7] [%] | %Inh [8] [%] | %Inh [9] [%] | %Inh [10] [%] | %Inh [11] [%] | %Inh [12] [%] | %Inh [13] [%] | %Inh [14] [%] | %Inh [15] [%] | %Inh [16] [%] | %Inh [17] [%] | %Inh [18] [%] | %Inh [19] [%] | %Inh [20] [%]
1 | Cc1cccc(-c2nc(Nc3ccc4ncsc4c3)c3ccccc3n2)n1 [GW867588] | 0 | 16 | 0 | 0 | 7 | 20 | 1 | 2 | 33 | 0 | 18 | 0 | 0 | 16 | 0 | 0 | 0 | 0 | 0 | 0
2 | O=C1Cc2cc(Nc3nc(NCc4cccc(S(=O)(=O)C(F)(F)F)c4)ncc3C(F)(F)F)ccc2N1 | 0 | 0 | 0 | 10 | 0 | 32 | 3 | 5 | 10 | 0 | 14 | 27 | 0 | 1 | 29 | 0 | 0 | 8 | 2 | 0
3 | NCC(NC(=O)c1cc(-c2cn[nH]c2)c(-c2ccnc3[nH]ccc23)s1)c1ccccc1.O=C(O)C(F)(F)F.O=C(O)C(F)(F)F (centres unmarked) [GSK1325775] | 0 | 63 | 94.2 | 96.3 | 0 | 0 | 0 | 80 | 98.6 | 5 | 0 | 12 | 1 | 45 | 5 | 0 | 45 | 100 | 63 | 32
4 | Cc1nnc(-c2ccc(C)c(-c3ccc(C(=O)Nc4ccc(NS(C)(=O)=O)cc4)cc3)c2)o1 [GW702865] | 0 | 0 | 0 | 12 | 5 | 0 | 7 | 0 | 0 | 13 | 6 | 0 | 0 | 0 | 28 | 0 | 0 | 8 | 3 | 23
